Experimental data: paper PMC7862700, “An all-to-all approach to the identification of sequence-specific readers for epigenetic DNA modifications on cytosine”

Assays:
Assay in all cases: DAPPL (digital affinity profiling via proximity ligation, sequencing); 10 mM Tris-HCl pH 7.5, 50 mM NaCl, 1 mM DTT, 4% glycerol, room temperature, 30 min; GST-TFs on glutathione beads, 16-mer random dsDNA library, 0.1% formaldehyde crosslink after washing; high values mean tight binding
Conditions in all cases: protein: recombinant; tags: N-terminal GST; dsDNA, one strand shown
FLI1 = target: T1, FLI1 (Homo sapiens, UniProt Q01543 1-452)
T1 sequence: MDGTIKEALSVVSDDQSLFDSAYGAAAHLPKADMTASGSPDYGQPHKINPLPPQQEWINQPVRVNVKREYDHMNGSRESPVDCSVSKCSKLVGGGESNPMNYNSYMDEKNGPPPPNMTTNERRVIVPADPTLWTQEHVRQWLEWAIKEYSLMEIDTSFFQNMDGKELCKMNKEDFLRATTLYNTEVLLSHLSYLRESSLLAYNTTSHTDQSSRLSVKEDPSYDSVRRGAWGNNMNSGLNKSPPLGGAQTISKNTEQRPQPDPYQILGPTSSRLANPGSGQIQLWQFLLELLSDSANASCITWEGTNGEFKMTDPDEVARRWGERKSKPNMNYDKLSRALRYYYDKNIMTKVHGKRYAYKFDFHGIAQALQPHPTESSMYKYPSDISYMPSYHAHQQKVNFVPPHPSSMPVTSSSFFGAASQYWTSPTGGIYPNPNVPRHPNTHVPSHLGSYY
In short: (§1)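 GST fusions of human transcription factors were expressed in yeast and captured with glutathione beads. Once given DNA barcodes and pooled alongside a tag-only sample, they were incubated for 30 min at room temperature with 200 nmole of a random double-stranded 16-mer DNA library in Tris/NaCl/DTT/glycerol buffer, then washed, crosslinked (0.1% formaldehyde), proximity-ligated, PCR-amplified and sequenced on an Illumina NextSeq500. The binding signal of each hexamer is its read frequency for a factor divided by its frequency for the tag-only sample.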

ELK1 = target: T2, ELK1 (Homo sapiens, UniProt P19419 1-428)
T2 sequence: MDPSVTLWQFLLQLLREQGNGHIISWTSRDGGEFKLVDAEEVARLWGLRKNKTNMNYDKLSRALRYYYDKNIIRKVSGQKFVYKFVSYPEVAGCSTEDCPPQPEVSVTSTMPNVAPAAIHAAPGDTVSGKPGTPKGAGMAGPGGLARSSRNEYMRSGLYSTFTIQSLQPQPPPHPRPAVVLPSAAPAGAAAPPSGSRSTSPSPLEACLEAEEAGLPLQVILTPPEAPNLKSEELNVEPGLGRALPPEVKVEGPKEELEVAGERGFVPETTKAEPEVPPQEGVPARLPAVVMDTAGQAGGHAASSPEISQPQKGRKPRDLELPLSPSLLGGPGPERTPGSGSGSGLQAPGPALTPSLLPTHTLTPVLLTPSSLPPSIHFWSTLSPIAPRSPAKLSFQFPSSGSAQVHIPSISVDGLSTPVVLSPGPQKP
In short: as §1

GABPA = target: T3, GABPA (Homo sapiens, UniProt Q06546 1-454)
T3 sequence: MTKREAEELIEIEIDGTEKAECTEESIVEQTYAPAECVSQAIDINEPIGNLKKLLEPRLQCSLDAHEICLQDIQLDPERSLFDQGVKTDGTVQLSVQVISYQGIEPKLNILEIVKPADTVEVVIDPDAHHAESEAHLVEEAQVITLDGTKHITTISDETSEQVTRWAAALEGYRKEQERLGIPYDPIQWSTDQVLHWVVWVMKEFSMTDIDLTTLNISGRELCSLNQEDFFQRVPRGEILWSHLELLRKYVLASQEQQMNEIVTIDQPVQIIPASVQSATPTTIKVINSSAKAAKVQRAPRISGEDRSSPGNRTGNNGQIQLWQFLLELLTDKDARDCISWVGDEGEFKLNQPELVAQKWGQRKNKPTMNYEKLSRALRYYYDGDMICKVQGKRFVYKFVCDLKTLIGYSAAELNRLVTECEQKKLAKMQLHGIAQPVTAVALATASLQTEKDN
In short: as §1

ERG = target: T4, ERG (Homo sapiens, UniProt P11308 1-479)
T4 sequence: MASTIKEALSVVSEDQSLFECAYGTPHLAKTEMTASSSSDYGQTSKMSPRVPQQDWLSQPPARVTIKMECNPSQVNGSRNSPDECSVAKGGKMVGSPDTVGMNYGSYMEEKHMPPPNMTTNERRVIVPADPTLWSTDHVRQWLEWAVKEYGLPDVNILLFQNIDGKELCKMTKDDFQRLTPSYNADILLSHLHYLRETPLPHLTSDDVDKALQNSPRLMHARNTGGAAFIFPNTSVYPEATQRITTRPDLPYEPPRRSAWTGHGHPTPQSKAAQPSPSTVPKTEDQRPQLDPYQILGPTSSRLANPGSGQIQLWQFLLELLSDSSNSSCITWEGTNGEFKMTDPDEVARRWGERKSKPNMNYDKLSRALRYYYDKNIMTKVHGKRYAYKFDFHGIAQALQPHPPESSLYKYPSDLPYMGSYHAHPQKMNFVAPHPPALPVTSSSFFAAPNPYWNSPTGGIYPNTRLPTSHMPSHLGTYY
In short: as §1

ELF1 = ELF1 (Homo sapiens, UniProt P32519 1-619)
ELF1, sequence (P32519 whole entry): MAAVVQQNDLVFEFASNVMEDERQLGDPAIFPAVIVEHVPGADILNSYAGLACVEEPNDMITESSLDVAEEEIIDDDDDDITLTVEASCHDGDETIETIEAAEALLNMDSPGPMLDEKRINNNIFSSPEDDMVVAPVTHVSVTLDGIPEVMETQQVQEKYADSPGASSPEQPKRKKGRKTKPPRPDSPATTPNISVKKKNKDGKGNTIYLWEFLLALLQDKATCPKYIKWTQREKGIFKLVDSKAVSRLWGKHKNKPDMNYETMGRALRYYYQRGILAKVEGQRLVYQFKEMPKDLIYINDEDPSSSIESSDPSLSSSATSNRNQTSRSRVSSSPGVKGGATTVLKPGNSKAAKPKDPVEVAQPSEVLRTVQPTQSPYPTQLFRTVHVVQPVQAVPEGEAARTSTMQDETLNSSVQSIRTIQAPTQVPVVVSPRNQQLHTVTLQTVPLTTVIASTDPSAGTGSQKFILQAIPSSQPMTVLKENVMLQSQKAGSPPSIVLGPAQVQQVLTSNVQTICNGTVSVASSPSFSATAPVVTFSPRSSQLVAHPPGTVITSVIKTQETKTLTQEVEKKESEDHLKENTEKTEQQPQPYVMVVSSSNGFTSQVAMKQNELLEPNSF
In short: as §1

EHF = target: T5, EHF (Homo sapiens, UniProt Q9NZC4 1-300)
T5 sequence: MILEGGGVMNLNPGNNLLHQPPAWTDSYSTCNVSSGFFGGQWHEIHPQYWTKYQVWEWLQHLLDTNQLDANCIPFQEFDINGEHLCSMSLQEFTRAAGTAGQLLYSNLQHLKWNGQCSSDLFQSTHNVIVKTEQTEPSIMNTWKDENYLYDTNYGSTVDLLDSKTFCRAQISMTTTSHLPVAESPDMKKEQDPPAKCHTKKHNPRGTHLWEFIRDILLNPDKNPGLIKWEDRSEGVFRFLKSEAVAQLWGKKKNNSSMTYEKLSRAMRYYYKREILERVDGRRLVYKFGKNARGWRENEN
In short: as §1

SPI1 = SPI1 (Homo sapiens, UniProt P17947 1-270)
In short: as §1

SPIB = SPIB (Homo sapiens, UniProt Q01892 1-262)
SPIB, sequence (Q01892 whole entry): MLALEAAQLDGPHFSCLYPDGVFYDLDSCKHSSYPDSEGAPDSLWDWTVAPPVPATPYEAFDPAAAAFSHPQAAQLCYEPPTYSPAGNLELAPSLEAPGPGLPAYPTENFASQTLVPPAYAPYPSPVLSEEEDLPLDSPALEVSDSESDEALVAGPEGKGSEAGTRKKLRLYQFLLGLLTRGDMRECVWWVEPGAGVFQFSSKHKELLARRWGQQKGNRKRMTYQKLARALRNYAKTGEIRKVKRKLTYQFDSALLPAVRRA
In short: as §1

ELK3 = target: T6, ELK3 (Homo sapiens, UniProt P41970 1-407)
T6 sequence: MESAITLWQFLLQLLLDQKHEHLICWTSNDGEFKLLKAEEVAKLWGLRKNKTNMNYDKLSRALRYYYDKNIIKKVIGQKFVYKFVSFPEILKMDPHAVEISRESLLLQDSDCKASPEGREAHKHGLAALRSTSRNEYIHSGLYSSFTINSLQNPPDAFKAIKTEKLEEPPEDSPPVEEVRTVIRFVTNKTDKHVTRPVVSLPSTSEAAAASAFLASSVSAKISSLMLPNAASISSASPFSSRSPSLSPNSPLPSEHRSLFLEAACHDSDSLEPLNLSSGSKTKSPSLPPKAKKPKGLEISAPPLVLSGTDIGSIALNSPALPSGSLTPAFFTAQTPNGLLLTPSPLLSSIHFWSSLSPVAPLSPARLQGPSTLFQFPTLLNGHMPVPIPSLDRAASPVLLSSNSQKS
In short: as §1

| Sequence | binding signal (FLI1) | binding signal (ELK1) | binding signal (GABPA) | binding signal (ERG) | binding signal (ELF1) | binding signal (EHF) | binding signal (SPI1) | binding signal (SPIB) | binding signal (ELK3) |
| --- | --- | --- | --- | --- | --- | --- | --- | --- | --- |
| CCGGAC | 1.47 fold enrichment (6-mer frequency, TF over GST control) | 1.48 fold enrichment (6-mer frequency, TF over GST control) | 1.41 fold enrichment (6-mer frequency, TF over GST control) | 1.74 fold enrichment (6-mer frequency, TF over GST control) | 1.44 fold enrichment (6-mer frequency, TF over GST control) | 1.56 fold enrichment (6-mer frequency, TF over GST control) | 1.41 fold enrichment (6-mer frequency, TF over GST control) | 1.57 fold enrichment (6-mer frequency, TF over GST control) | 1.38 fold enrichment (6-mer frequency, TF over GST control) |
| AAACTT | 1.27 fold enrichment (6-mer frequency, TF over GST control) | 1.22 fold enrichment (6-mer frequency, TF over GST control) | 1.31 fold enrichment (6-mer frequency, TF over GST control) | 1.24 fold enrichment (6-mer frequency, TF over GST control) | 1.24 fold enrichment (6-mer frequency, TF over GST control) | 1.31 fold enrichment (6-mer frequency, TF over GST control) | 1.24 fold enrichment (6-mer frequency, TF over GST control) | 1.25 fold enrichment (6-mer frequency, TF over GST control) | 1.3 fold enrichment (6-mer frequency, TF over GST control) |
| CTGAGC | 1.08 fold enrichment (6-mer frequency, TF over GST control) | 1.15 fold enrichment (6-mer frequency, TF over GST control) | 1.18 fold enrichment (6-mer frequency, TF over GST control) | 1.09 fold enrichment (6-mer frequency, TF over GST control) | 1.19 fold enrichment (6-mer frequency, TF over GST control) | 1.18 fold enrichment (6-mer frequency, TF over GST control) | 1.11 fold enrichment (6-mer frequency, TF over GST control) | 1.06 fold enrichment (6-mer frequency, TF over GST control) | 1.18 fold enrichment (6-mer frequency, TF over GST control) |
| GCTTAT | 1.33 fold enrichment (6-mer frequency, TF over GST control) | 1.21 fold enrichment (6-mer frequency, TF over GST control) | 1.28 fold enrichment (6-mer frequency, TF over GST control) | 1.18 fold enrichment (6-mer frequency, TF over GST control) | 1.28 fold enrichment (6-mer frequency, TF over GST control) | 1.12 fold enrichment (6-mer frequency, TF over GST control) | 1.3 fold enrichment (6-mer frequency, TF over GST control) | 1.31 fold enrichment (6-mer frequency, TF over GST control) | 1.16 fold enrichment (6-mer frequency, TF over GST control) |
